# Test results: ChEMBL document CHEMBL2218924, “A broad activity screen in support of a chemogenomic map for kinase signalling research and drug discovery” (Biochem J, 2013)
# Experiments:
# [1] = molecular target: T1, Serine/threonine-protein kinase ULK2 (Homo sapiens) (UniProt Q8IYT8); settings: at 1 µM
# T1 sequence (whole entry): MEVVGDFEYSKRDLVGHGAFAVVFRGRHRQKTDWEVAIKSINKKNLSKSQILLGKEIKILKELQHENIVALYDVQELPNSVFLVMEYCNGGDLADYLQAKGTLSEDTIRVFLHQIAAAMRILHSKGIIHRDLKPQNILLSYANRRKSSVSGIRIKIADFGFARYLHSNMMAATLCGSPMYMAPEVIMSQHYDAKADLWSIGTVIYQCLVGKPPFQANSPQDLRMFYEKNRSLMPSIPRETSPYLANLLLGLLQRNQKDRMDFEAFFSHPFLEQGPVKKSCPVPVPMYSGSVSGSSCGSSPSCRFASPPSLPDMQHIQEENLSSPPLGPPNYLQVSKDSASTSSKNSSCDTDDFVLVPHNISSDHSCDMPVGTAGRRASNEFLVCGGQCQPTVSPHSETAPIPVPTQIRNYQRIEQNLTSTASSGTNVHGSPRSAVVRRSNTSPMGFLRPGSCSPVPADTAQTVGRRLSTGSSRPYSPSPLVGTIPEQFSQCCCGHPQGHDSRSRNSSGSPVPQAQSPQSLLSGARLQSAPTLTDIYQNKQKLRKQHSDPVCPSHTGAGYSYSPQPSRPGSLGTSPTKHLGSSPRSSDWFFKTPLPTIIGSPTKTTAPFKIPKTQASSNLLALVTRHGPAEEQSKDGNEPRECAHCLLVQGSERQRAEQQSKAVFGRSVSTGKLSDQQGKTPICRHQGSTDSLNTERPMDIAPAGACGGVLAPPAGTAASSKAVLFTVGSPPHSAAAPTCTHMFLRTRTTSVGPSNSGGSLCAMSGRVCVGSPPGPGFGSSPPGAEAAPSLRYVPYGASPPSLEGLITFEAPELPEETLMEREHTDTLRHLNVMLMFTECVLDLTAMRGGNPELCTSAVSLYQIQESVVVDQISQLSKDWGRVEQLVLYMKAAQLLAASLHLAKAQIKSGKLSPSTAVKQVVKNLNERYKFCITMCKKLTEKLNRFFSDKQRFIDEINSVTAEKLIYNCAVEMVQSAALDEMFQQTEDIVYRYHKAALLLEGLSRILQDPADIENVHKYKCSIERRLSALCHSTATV
# [2] = molecular target: T1, Serine/threonine-protein kinase ULK2 (Homo sapiens); settings: at 10 µM
# [3] = molecular target: T2, Serine/threonine-protein kinase ULK3 (Homo sapiens) (UniProt Q6PHR2); settings: at 1 µM
# T2 sequence (whole entry): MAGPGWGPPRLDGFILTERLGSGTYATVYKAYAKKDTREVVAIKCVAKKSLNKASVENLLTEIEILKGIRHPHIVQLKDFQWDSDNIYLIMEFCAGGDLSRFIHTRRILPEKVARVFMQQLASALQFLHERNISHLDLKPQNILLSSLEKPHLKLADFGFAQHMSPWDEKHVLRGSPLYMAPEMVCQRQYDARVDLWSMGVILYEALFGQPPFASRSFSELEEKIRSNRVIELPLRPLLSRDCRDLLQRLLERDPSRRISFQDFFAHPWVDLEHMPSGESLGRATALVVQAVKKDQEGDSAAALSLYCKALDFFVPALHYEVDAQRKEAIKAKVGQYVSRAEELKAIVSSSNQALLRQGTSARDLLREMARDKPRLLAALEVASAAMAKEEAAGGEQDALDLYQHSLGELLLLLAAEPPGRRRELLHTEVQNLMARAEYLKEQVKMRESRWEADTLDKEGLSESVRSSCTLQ
# [4] = molecular target: T2, Serine/threonine-protein kinase ULK3 (Homo sapiens); settings: at 10 µM
# [5] = molecular target: Serine/threonine-protein kinase VRK2 (Homo sapiens) (UniProt Q86Y07); settings: at 10 µM
# Chain of Serine/threonine-protein kinase VRK2 (Homo sapiens) (Q86Y07 whole entry): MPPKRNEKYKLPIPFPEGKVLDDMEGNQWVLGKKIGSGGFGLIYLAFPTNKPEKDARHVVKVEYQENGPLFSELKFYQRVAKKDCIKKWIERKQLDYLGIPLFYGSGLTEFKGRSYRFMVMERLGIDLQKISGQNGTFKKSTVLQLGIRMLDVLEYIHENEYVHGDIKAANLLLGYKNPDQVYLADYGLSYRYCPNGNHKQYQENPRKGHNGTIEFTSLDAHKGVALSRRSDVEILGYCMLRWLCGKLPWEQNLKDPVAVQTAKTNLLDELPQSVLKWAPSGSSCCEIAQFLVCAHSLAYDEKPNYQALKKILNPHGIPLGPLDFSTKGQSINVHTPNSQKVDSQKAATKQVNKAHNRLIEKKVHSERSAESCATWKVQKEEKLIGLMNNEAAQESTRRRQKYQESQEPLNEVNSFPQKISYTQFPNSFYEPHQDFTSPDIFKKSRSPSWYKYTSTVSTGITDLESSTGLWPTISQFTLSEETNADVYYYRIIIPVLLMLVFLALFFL
# [6] = molecular target: Serine/threonine-protein kinase WNK3 (Homo sapiens) (UniProt Q9BYP7); settings: at 10 µM
# Chain of Serine/threonine-protein kinase WNK3 (Homo sapiens) (Q9BYP7 whole entry): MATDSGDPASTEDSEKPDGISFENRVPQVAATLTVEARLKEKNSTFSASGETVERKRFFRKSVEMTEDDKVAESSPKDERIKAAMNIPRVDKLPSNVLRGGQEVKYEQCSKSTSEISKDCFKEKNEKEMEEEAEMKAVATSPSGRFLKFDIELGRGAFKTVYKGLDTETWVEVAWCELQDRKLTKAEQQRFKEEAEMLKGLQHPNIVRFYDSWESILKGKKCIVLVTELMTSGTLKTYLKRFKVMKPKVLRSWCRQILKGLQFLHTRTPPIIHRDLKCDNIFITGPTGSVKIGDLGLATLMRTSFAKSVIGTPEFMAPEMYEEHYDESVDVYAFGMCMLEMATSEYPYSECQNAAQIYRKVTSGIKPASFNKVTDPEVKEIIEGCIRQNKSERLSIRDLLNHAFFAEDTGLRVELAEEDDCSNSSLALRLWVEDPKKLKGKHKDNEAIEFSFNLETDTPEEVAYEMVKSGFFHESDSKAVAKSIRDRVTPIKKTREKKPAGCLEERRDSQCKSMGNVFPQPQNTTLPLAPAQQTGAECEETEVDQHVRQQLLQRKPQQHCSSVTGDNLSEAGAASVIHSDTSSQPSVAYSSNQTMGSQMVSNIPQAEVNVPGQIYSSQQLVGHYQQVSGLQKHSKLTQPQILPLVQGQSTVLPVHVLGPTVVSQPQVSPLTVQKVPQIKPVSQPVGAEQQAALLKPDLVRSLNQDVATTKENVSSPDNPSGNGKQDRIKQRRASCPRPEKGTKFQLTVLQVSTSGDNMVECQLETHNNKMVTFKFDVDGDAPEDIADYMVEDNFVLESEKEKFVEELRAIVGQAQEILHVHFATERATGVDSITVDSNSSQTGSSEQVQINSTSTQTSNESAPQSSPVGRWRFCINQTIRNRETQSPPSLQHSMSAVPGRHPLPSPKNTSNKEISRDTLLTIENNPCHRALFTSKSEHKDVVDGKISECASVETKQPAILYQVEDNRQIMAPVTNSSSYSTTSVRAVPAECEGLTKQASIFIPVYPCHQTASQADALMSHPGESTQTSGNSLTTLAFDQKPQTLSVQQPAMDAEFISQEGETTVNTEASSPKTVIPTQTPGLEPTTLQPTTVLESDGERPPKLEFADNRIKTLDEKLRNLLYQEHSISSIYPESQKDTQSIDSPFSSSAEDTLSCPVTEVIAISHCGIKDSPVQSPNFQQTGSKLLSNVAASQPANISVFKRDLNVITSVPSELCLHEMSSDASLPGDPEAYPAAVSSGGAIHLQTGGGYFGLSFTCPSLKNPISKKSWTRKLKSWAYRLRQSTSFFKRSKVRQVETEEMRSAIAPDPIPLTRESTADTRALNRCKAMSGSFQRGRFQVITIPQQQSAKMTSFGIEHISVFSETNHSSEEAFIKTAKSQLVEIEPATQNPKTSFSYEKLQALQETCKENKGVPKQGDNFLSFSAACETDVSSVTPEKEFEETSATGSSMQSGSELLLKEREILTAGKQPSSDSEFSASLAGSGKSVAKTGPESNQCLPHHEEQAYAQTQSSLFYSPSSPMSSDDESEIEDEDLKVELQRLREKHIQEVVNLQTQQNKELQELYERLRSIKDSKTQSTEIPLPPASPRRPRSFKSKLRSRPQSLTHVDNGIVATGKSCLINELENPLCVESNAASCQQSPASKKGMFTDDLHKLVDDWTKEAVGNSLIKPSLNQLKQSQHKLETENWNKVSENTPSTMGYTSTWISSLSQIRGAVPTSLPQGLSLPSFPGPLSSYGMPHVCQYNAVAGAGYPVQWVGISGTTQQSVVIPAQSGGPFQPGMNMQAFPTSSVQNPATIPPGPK
# [7] = molecular target: Tyrosine-protein kinase Yes (Homo sapiens) (UniProt P07947); settings: at 1 µM
# Chain of Tyrosine-protein kinase Yes (Homo sapiens) (P07947 2-543 limits assumed): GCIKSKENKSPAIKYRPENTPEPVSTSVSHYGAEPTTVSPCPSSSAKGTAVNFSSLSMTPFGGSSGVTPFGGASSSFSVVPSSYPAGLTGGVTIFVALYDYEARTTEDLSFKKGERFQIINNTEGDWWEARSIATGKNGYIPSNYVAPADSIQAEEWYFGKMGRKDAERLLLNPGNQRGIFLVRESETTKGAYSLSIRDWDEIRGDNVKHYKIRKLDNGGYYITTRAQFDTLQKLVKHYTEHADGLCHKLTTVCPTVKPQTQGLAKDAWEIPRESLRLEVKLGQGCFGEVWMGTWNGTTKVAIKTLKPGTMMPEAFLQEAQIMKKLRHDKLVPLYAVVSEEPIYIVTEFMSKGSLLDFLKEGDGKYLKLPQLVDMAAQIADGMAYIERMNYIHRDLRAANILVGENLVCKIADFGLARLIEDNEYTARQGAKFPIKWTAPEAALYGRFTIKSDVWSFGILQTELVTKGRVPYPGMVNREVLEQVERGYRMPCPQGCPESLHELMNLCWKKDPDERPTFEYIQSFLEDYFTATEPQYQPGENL
# [8] = molecular target: Tyrosine-protein kinase Yes (Homo sapiens) (UniProt P07947); settings: at 10 µM
# [9] = molecular target: RAF proto-oncogene serine/threonine-protein kinase (Homo sapiens) (UniProt P04049); settings: at 1 µM
# Chain of RAF proto-oncogene serine/threonine-protein kinase (Homo sapiens) (P04049 whole entry): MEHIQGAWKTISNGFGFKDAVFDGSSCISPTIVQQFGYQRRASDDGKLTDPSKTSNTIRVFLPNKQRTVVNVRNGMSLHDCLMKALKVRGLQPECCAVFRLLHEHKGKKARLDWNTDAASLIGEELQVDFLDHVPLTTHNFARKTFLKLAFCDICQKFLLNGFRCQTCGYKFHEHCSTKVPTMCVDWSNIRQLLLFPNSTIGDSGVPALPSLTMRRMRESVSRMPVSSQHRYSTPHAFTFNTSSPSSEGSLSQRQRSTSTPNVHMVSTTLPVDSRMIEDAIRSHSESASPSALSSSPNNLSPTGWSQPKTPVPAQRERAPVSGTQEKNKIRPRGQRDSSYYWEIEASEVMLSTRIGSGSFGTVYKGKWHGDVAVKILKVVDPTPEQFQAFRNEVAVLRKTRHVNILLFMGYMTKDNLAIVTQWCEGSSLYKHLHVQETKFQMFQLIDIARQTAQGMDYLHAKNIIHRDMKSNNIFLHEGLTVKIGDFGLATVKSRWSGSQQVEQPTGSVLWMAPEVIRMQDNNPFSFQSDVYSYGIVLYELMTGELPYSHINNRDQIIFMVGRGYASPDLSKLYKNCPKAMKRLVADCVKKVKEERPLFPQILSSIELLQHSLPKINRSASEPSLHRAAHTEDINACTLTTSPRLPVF
# [10] = molecular target: RAF proto-oncogene serine/threonine-protein kinase (Homo sapiens) (UniProt P04049); settings: at 10 µM
# [11] = molecular target: Serine/threonine-protein kinase VRK2 (Homo sapiens) (UniProt Q86Y07); settings: at 1 µM
# [12] = molecular target: Serine/threonine-protein kinase WNK2 (Homo sapiens) (UniProt Q9Y3S1); settings: at 1 µM
# [13] = molecular target: Serine/threonine-protein kinase WNK2 (Homo sapiens) (UniProt Q9Y3S1); settings: at 10 µM
# [14] = molecular target: T3, Tyrosine-protein kinase ZAP-70 (Homo sapiens) (UniProt P43403); settings: at 1 µM
# T3 sequence (whole entry): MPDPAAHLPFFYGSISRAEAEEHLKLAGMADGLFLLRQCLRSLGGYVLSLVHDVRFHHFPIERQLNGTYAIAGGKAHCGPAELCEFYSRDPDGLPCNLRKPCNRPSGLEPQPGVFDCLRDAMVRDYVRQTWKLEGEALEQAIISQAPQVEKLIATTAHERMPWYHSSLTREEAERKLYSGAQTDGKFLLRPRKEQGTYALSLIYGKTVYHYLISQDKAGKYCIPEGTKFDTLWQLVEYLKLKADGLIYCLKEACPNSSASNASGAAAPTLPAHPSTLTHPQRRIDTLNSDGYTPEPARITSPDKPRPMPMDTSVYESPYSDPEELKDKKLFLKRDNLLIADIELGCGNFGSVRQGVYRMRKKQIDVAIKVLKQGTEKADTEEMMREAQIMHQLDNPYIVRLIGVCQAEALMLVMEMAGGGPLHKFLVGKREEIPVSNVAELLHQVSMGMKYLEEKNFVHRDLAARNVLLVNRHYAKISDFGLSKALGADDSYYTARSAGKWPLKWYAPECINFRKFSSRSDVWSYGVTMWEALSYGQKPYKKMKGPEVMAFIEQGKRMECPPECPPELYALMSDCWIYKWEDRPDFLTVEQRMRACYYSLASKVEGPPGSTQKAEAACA
# [15] = molecular target: T3, Tyrosine-protein kinase ZAP-70 (Homo sapiens); settings: at 10 µM
# [16] = molecular target: Mast/stem cell growth factor receptor Kit (Homo sapiens) (UniProt P10721); settings: at 1 µM
# Chain of Mast/stem cell growth factor receptor Kit (Homo sapiens) (P10721 whole entry): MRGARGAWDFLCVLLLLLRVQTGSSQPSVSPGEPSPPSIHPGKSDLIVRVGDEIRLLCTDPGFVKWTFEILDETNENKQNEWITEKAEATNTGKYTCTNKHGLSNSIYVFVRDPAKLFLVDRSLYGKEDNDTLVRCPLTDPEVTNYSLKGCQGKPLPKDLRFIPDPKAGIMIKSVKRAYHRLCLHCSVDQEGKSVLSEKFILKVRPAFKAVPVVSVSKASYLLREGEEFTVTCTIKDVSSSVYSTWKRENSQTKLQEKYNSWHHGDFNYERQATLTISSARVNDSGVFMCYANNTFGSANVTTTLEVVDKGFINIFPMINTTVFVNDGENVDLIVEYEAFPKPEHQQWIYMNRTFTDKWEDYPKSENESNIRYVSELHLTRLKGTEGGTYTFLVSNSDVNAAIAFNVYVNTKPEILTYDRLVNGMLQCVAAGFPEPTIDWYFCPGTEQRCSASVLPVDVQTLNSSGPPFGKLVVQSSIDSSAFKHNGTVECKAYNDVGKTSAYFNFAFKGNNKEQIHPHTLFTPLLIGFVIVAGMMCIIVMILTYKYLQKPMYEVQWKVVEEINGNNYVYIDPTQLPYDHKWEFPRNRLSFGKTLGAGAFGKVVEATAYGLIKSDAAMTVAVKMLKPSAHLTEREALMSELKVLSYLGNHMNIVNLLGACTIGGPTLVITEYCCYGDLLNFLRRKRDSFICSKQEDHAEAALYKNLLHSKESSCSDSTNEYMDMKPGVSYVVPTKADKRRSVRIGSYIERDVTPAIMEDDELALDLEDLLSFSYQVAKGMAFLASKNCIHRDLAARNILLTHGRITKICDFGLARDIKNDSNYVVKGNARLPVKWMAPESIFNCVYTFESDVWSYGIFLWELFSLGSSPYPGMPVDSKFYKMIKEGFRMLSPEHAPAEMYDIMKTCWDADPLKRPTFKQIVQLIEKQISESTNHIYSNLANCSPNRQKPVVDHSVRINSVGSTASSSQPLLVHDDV
# [17] = molecular target: Mast/stem cell growth factor receptor Kit (Homo sapiens) (UniProt P10721); settings: at 10 µM
# [18] = molecular target: Serine/threonine-protein kinase WNK3 (Homo sapiens) (UniProt Q9BYP7); settings: at 1 µM
# [19] = molecular target: Death-associated protein kinase 3 (Homo sapiens) (UniProt O43293); settings: at 1 µM
# Chain of Death-associated protein kinase 3 (Homo sapiens) (O43293 whole entry, looked up): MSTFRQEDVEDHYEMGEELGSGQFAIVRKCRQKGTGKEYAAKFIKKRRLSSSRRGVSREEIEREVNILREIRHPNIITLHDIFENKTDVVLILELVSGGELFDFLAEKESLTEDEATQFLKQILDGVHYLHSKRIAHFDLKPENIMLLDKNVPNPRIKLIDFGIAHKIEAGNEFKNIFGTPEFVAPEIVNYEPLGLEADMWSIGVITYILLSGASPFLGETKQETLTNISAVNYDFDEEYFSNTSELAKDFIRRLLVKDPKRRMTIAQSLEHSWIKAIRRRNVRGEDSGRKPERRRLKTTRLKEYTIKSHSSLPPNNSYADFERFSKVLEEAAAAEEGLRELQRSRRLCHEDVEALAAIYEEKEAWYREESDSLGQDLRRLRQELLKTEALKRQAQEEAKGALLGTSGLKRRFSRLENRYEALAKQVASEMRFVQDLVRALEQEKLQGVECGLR
# [20] = molecular target: Death-associated protein kinase 3 (Homo sapiens) (UniProt O43293); settings: at 10 µM
structure (smiles),measurement,setting,value
COc1ccc2c(c1)/C(=C/c1cnc[nH]1)C(=O)N2,residual activity,[1],81%
same,residual activity,[2],23%
same,residual activity,[3],80%
same,residual activity,[4],23%
same,residual activity,[5],66%
same,residual activity,[6],96%
same,residual activity,[7],96%
same,residual activity,[8],19%
same,residual activity,[9],75%
same,residual activity,[10],74%
CCc1nc(-c2ccc(OC)cc2)[nH]c1-c1ccncc1,residual activity,[1],115%
same,residual activity,[2],105%
same,residual activity,[11],113% (inactive)
same,residual activity,[5],101%
same,residual activity,[12],112% (inactive)
same,residual activity,[13],100%
same,residual activity,[6],108%
same,residual activity,[7],123%
same,residual activity,[8],101%
same,residual activity,[14],119%
same,residual activity,[15],121%
same,residual activity,[16],127%
same,residual activity,[17],104%
COC(=O)[C@@]1(O)C[C@H]2O[C@]1(C)n1c3ccccc3c3c4c(c5c6ccccc6n2c5c31)C(=O)NC4,residual activity,[1],7%
same,residual activity,[2],0%
same,residual activity,[3],0%
same,residual activity,[4],1%
same,residual activity,[11],100% (inactive)
same,residual activity,[5],101%
same,residual activity,[12],63% (inactive)
same,residual activity,[13],12%
same,residual activity,[18],70% (inactive)
same,residual activity,[6],8%
same,residual activity,[7],11%
same,residual activity,[8],1%
same,residual activity,[14],16%
same,residual activity,[15],2%
same,residual activity,[19],12%
same,residual activity,[20],2%
same,residual activity,[9],78%
same,residual activity,[10],69%
same,residual activity,[16],76%
same,residual activity,[17],20%
CC(C)n1cnc2c(NCc3ccccc3)nc(NCCCO)nc21,residual activity,[15],119%
O=C1Nc2ccc(Cl)cc2/C1=C/c1cc(Cl)c(O)c(Cl)c1,residual activity,[15],100%
CC(C)[C@H](CO)Nc1nc(Nc2cccc(Cl)c2)c2ncn(C(C)C)c2n1,residual activity,[1],83%
same,residual activity,[2],39%
same,residual activity,[3],39%
same,residual activity,[4],7%
same,residual activity,[11],85% (inactive)
same,residual activity,[5],30%
same,residual activity,[12],91% (inactive)
same,residual activity,[13],46%
same,residual activity,[18],82% (inactive)
same,residual activity,[6],51%
same,residual activity,[7],4%
same,residual activity,[8],0%
same,residual activity,[19],96%
same,residual activity,[9],73%
same,residual activity,[10],43%
same,residual activity,[16],117%
same,residual activity,[17],98%
CCn1cnc2c(Nc3cccc(Cl)c3)nc(N[C@@H]3CCCC[C@@H]3N)nc21,residual activity,[1],54%
same,residual activity,[2],15%
same,residual activity,[3],40%
same,residual activity,[4],8%
same,residual activity,[11],94% (inactive)
same,residual activity,[5],48%
same,residual activity,[12],88% (inactive)
same,residual activity,[13],45%
same,residual activity,[18],87% (inactive)
same,residual activity,[6],56%
same,residual activity,[7],7%
same,residual activity,[8],1%
same,residual activity,[14],93%
same,residual activity,[15],95%
same,residual activity,[20],55%
same,residual activity,[9],68%
same,residual activity,[10],23%
same,residual activity,[17],86%
CC(C)c1nn(-c2c(Cl)cccc2Cl)c2nc(Cc3ccc(OCCO)cc3)[nH]c(=O)c12,residual activity,[15],84%
CN[C@@H]1C[C@H]2O[C@@](C)([C@@H]1OC)n1c3ccccc3c3c4c(c5c6ccccc6n2c5c31)C(=O)NC4,residual activity,[1],2%
same,residual activity,[2],0%
same,residual activity,[11],108% (inactive)
same,residual activity,[5],90%
same,residual activity,[12],92% (inactive)
same,residual activity,[13],30%
same,residual activity,[18],88% (inactive)
same,residual activity,[9],109%
same,residual activity,[10],99%
COc1cc(OC)c(/C=C2\C(=O)Nc3ccccc32)c(OC)c1,residual activity,[2],99%
same,residual activity,[3],95%
same,residual activity,[4],95%
same,residual activity,[11],83% (inactive)
same,residual activity,[5],32%
same,residual activity,[12],89% (inactive)
same,residual activity,[13],78%
same,residual activity,[18],93% (inactive)
same,residual activity,[6],83%
same,residual activity,[8],78%
same,residual activity,[14],90%
same,residual activity,[15],82%
same,residual activity,[20],96%
same,residual activity,[9],67%
same,residual activity,[10],67%
same,residual activity,[16],98%
same,residual activity,[17],105%
N/C(=N\[N+](=O)[O-])N/N=C\c1ccc(-c2cccc([N+](=O)[O-])c2)o1,residual activity,[3],92%
same,residual activity,[4],88%
same,residual activity,[8],100%
same,residual activity,[14],99%
same,residual activity,[15],100%
same,residual activity,[9],88%
same,residual activity,[10],80%
COc1ccc2c(c[n+](C)c3c4cc5c(cc4ccc23)OCO5)c1OC,residual activity,[2],94%
same,residual activity,[4],96%
same,residual activity,[11],110% (inactive)
same,residual activity,[5],91%
same,residual activity,[13],76%
same,residual activity,[6],84%
same,residual activity,[8],84%
same,residual activity,[14],119%
same,residual activity,[15],95%
same,residual activity,[19],94%
same,residual activity,[16],123%
same,residual activity,[17],95%
COc1cc2ncnc(Nc3ccc(OCc4ccccc4)cc3)c2cc1OC,residual activity,[1],102%
same,residual activity,[2],93%
same,residual activity,[3],104%
same,residual activity,[4],69%
same,residual activity,[11],112% (inactive)
same,residual activity,[5],97%
same,residual activity,[12],93% (inactive)
same,residual activity,[13],55%
same,residual activity,[18],95% (inactive)
same,residual activity,[6],64%
same,residual activity,[7],64%
same,residual activity,[8],39%
same,residual activity,[14],112%
same,residual activity,[15],107%
same,residual activity,[19],86%
same,residual activity,[20],104%
same,residual activity,[9],86%
same,residual activity,[10],96%
same,residual activity,[16],98%
same,residual activity,[17],29%
COc1ccc2c(c1)c(C1=C(c3c[nH]c4ccccc34)C(=O)NC1=O)cn2CCCN(C)C,residual activity,[15],120%
O=C1NC(=O)c2c1c1c3ccccc3n3c1c1c2c2ccccc2n1C1CCC3O1,residual activity,[3],58%
same,residual activity,[4],58%
same,residual activity,[12],100% (inactive)
same,residual activity,[13],99%
same,residual activity,[18],94% (inactive)
same,residual activity,[6],90%
same,residual activity,[14],132%
same,residual activity,[15],125%
same,residual activity,[19],80%
same,residual activity,[20],78%
same,residual activity,[9],77%
same,residual activity,[10],98%
O=C(O)/C=C/c1cc(Br)c(Br)c(Br)c1Br,residual activity,[15],82%
O=C1c2ccccc2-[n+]2ccc3c([nH]c4ccccc43)c21,residual activity,[15],132%
CO[C@H]1C[C@@H]2CC[C@@H](C)[C@@](O)(O2)C(=O)C(=O)N2CCCC[C@H]2C(=O)O[C@H]([C@H](C)C[C@@H]2CC[C@@H](O)[C@H](OC)C2)CC(=O)[C@H](C)/C=C(\C)[C@@H](O)[C@@H](OC)C(=O)[C@H](C)C[C@H](C)/C=C/C=C/C=C/1C,residual activity,[15],121%
COc1cc2ncnc(Nc3ccc(Oc4ccccc4)cc3)c2cc1OC,residual activity,[15],114%
